# Screening data (PubChem)
# RORgamma inh: ROR gamma (mouse) transcription inhibition; Potency, µM (top dose mostly 53.6 µM), usual class: inhibitors; AID 2551; Drosophila S2 Gal4-RORgamma UAS-luciferase reporter, 20 h; 5.4% of 310,000 active; note: nearly all actives have a fitted effect of over 60% in size
#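 Luciferase reporter read in Schneider cells carrying Gal4-RORγ (mouse) and UAS-Photinus luciferase; cells given compound 1 h before 700 uM copper sulfate induction, then incubated 20 h at ambient temperature.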
# VP16 counter: Gal4-VP16 reporter inhibition counter-screen. 3.5% of 310,000 active. Drosophila S2 Gal4-VP16 UAS-luciferase, luminescence, 20 h. Potency, µM (highest dose often 53.6 µM), most hits filed as inhibitors;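 note: Gal4-VP16 expression switched on by copper sulfate through the metallothionein promoter; nearly all actives have a fitted effect of over 50% in size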
# TSHR antag: blocks TSH signaling through the human TSH receptor | TSHR-expressing cells, TSH-stimulated cAMP HTRF, 2 h; stronger effect = lower value | activity change, negative = inhibition, % at 11.5 µM | 0.2% of 330,000 active | AID 504810;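 active = activity change below a set negative limit, meaning inhibition stronger than a set level, cut at about -70% in these data; inconclusive = activity change between two set negative limits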
# Target sequence (P16473 whole entry, looked up): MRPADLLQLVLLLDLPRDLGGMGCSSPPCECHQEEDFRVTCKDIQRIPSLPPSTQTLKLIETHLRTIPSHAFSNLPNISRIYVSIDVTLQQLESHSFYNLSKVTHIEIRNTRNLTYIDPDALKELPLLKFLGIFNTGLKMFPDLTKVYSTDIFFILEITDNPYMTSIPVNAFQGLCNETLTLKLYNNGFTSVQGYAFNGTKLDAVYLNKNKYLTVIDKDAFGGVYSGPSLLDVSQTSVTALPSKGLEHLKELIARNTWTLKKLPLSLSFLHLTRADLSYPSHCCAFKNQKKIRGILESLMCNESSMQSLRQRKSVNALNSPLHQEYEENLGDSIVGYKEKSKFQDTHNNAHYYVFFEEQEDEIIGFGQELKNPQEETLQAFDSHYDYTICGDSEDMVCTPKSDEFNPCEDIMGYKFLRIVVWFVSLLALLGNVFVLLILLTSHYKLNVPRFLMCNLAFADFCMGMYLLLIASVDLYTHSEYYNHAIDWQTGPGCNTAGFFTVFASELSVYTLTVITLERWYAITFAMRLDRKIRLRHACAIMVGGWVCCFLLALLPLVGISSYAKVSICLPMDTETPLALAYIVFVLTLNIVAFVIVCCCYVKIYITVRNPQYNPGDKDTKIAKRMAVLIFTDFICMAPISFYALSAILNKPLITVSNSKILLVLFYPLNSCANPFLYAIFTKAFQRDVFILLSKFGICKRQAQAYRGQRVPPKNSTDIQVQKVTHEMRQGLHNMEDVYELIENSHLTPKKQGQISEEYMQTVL
#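 Read-out is FRET at 665 nm (cryptate excitation 337 nm) from a cryptate-tagged anti-cAMP antibody, competed by cell cAMP against cAMP-d2. Compounds are tested on freshly harvested TSHR cells challenged with 4nM TSH (EC80) for 2 hours at 37 deg C.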
# ELG1 repair inh: inhibitors of ELG1-dependent DNA repair in HEK293T cells | AID 504467 | 2.3% of 330,000 active | Potency, µM (titrated, usually from 46.1 µM), usual class: inhibitors | HEK293T ELG1-luciferase reporter, luminescence, 16 h; DNA damage induced by 5-fluorouridine; note: nearly all actives have a fitted effect of over 55% in size
#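 HEK293T cells expressing luciferase-tagged ELG1 (2,000/well) received 5-Fluorouridine plus compound or DMSO for 16 hr at 37 °C. Luciferase was read by ONE-Glo luminescence after 30 min at room temperature.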
# B2AR arrestin: beta2AR (human) beta-arrestin recruitment activity; P07550; beta-arrestin recruitment to beta2AR, cell-based reporter; Potency, µM (doses to about 46.1 µM), hits mostly activators; 0.02% of 330,000 active; AID 492947; note: nearly all actives have a fitted effect of over 65% in size
# Numbers stand for hits; – = inactive; ? = inconclusive; · = no result shown; [ ] = remark or other dose. Rows were chosen to be rich in hits. Some 7.5% of all compounds tested hit in one or more screens of this group. Unless noted, calls come from the whole dose curve; as a rule, active = well fitted curve in the direction sought with a large enough effect; inconclusive = small, poorly fitted or top-dose-only effect, or another doubt; inactive = no such curve, though single readings can be large; an effect the other way counts as inactive or inconclusive.
SMILES,RORgamma inh,VP16 counter,TSHR antag,ELG1 repair inh,B2AR arrestin
O=C(N/N=C/c1cccs1)c1ccccn1,14µM,?,–,?,–
N#Cc1ccc(C(=O)OCC(=O)Nc2cccnc2Cl)cc1,·,·,–,–,–
COc1ccc(N2C(=O)/C(=C/c3cccs3)NC2=S)cc1,10µM,?,–,–,–
COc1ccc(C(=O)NC(=O)COC(=O)CCS(=O)(=O)c2ccc(C)cc2)cc1,·,·,–,–,–
CCCCCSc1nc(N2CCOCC2)c2c(c1C#N)CC(C)(C)OC2,–,–,–,–,–
O=C(NCc1cccc(F)c1)c1cccc2c1C(=O)c1ccc(N3CCOCC3)cc1S2(=O)=O,·,·,–,?,–
CN1/C(=C/C2CC(=O)NC2=O)C(C)(C)c2ccccc21 (centres undefined),–,–,–,–,–
COc1ccc(OC)c(NC(=O)NCCc2cccc(Cl)c2)c1,–,?,–,?,–
Cc1ccc(C(=O)N/N=C/c2ccc(N3CCOCC3)cc2)c(C)c1,–,–,–,–,–
Cc1ccccc1NC(=O)OCc1ccccc1,–,–,–,?,–
O=C(c1cc2sccc2n1Cc1ccc(F)cc1)N1CCN(c2nc3ccccc3s2)CC1,?,11.2µM,–,?,–
O=C(CSc1nnc2scc(-c3ccccc3)n12)Nc1nsc(-c2ccccc2)n1,–,?,–,9.2µM,–
Cc1cc(C)cc(N2Cc3ccccc3C2)c1,–,–,–,?,–
O=C(/C=C/c1ccccc1)Nc1ncn[nH]1,14µM,?,–,?,–
C/C(CC1CC(C)OC1=O)=N\NC(N)=S (centres undefined),8.91µM,?,–,–,–
Cc1ccc(-c2noc(CN(C(=O)CCCCCN3C(=O)c4ccccc4C3=O)C(C)C)n2)cc1,–,–,–,18.4µM,–
Cc1cccc(NC(=S)NCCO)c1C,–,–,–,–,–
O=C(N/N=C/c1c(Cl)cccc1Cl)c1ccccc1F,–,–,–,?,–
O=C(NC(=S)Nc1ccccc1N1CCCC1)c1cccs1,4.5µM,16µM,–,–,–
Cc1cccnc1CN1CCN(Cc2nc(Cc3cccc(F)c3)no2)CC1,13µM,–,–,?,–
CN(C)c1ccc(C(C(=O)NCC2CCCO2)N(Cc2ccccc2)C(=O)c2snc(C(N)=O)c2N)cc1 (centres undefined),–,–,–,12µM,–
CCOC(=O)c1sc(N2N=C(C)/C(=C\c3ccc(OCC(=O)OC)cc3)C2=O)nc1C,8.9µM,?,–,?,–
COc1ccc(NC(=O)c2cc(F)cc(F)c2)cc1S(=O)(=O)N1CCCCC1,·,·,–,?,–
O=C(/C=C/Nc1cccc(F)c1)c1ccco1,?,?,–,?,–
Cc1cc(C)cc(NC(=O)C2CCCN(c3nc(C)cc(C)n3)C2)c1 (centres undefined),–,–,–,–,–
SMILES,RORgamma inh,VP16 counter,TSHR antag,ELG1 repair inh,B2AR arrestin
CCOc1ccc2oc(C(=O)N3CCN(c4ccccc4OCC)CC3)c(C)c2c1,·,·,–,?,–
NC(=O)N/N=C/c1ccc(-c2ccc([N+](=O)[O-])cc2)o1,–,–,–,–,–
C/C(=N\NC(=O)c1ccc(Cl)cc1)c1ccccn1,0.0282µM,?,–,?,–
COCCn1cc(C(=S)N2CCOCC2)c2ccccc21,–,–,–,?,–
Cc1ccc(C)c(NC(=S)N(CCc2ccncc2)C(C)C)c1,11.2µM,–,–,–,–
COc1cccc(C(C[N+](=O)[O-])c2c(C)[nH]n(-c3ccccc3)c2=O)c1 (centres undefined),?,7.94µM,–,?,–
O=C1c2ccccc2S(=O)(=O)N1Cc1nc2ccccc2s1,3.2µM,4µM,–,?,–
FC(F)(F)c1cc(CN2CC3(CCNCC3)C2)cc(C(F)(F)F)c1,–,–,·,·,·
Fc1ccc(NC(=S)NC2CC3CCCC(C2)N3Cc2cccs2)cc1 (centres undefined),10µM,?,–,–,–
O=C1C(=O)c2c(C(=O)c3ccccc3)coc2-c2ccccc21,6.3µM,3.5µM,–,?,–
COCc1cc(C)nc2sc(C(=O)Nc3cccc(OC)c3)c(N)c12,–,–,–,?,–
CCn1c(-c2csc(C(C)C)c2)n[nH]c1=S,2.51µM,12.6µM,–,–,–
CC(C)CCN(C(=O)C1CSC2(C)CCC(=O)N12)c1c(N)n(Cc2ccccc2)c(=O)[nH]c1=O (centres undefined),·,·,–,–,–
COc1ccc(NC(=O)CN2CCN(c3nc(-c4cccc(OC)c4)cs3)CC2)cc1,?,?,–,12µM,–
Cc1cccc(C)c1NC(=O)NC1CC2CCC(C1)N2Cc1cccs1 (centres undefined),–,–,–,–,–
COc1ccc(S(=O)(=O)N(C)C)cc1NS(=O)(=O)c1ccc(F)c(F)c1F,4.47µM,12.6µM,–,–,–
COc1ccc(CNC(=S)Nc2cc(C)cc(C)c2)cc1,3.98µM,12.6µM,–,–,–
Nc1nonc1C(=O)NCCNCc1cc(Br)ccc1OCc1ccc(F)cc1,–,12.6µM,–,–,–
COc1cc(NC(=O)COC(=O)c2[nH]c(C)c(C(C)=O)c2C)cc(OC)c1,·,·,–,7.3µM,–
O=c1c(/C=N\NS(=O)(=O)c2ccccc2)coc2ccc(Cl)cc12,·,·,–,14.6µM,–
Cc1ccc(C(=O)Nc2cccc(S(=O)(=O)N3CCCCC3)c2)cc1[N+](=O)[O-],·,·,–,11.2µM,–
O=C(CC(Sc1ccc(Br)cc1)C(=O)O)c1ccc(F)cc1 (centres undefined),?,?,–,–,–
CN1C(=O)NC(c2ccccc2)(C(F)(F)F)S/C1=C(/C#N)c1nnc(N2CCOCC2)n1-c1ccccc1 (centres undefined),14.1µM,?,–,–,–
C=CCC1NS(=O)(=O)OCC1NC(=O)OCC(Cl)(Cl)Cl (centres undefined),–,–,–,–,–
CCCCOc1ccc(CSCCNC(=S)Nc2ccccc2)cc1,4.5µM,4.5µM,–,–,–
SMILES,RORgamma inh,VP16 counter,TSHR antag,ELG1 repair inh,B2AR arrestin
CCOC(=O)c1ccc(NC(=O)c2ccc(OC(C)C)c(OC)c2)cc1,–,–,–,?,–
CCCCCOc1ccc(CSCCNC(=S)Nc2ccccc2)cc1,3.2µM,3.2µM,–,?,–
Cc1ccc(-c2nc(C#N)c(N3CCC(C(N)=O)CC3)o2)cc1,–,–,–,–,–
O=C(C1CCC1)N1CCc2cc(S(=O)(=O)Nc3ccc4c(c3)OCCO4)ccc21,?,20µM,–,–,–
C=CCN=C(NC#N)SC,–,–,–,–,–
Cc1ccc2c(Cl)cc(Cl)c(OCC(=O)Nc3cc(C)on3)c2n1,–,–,–,–,–
O=C(/C=C/c1ccccc1)NC(NC(=S)Nc1cccc(Cl)c1)C(Cl)(Cl)Cl (centres undefined),?,18µM,–,?,–
Cc1ccc(NC(=O)COc2ccc(-c3nnco3)cc2)cc1S(=O)(=O)N1CCOCC1,?,–,–,18.3µM,–
CN(C)CCCNS(=O)(=O)c1ccc(NC2CCCCCC2)c([N+](=O)[O-])c1,–,20µM,–,?,–
